# Test results: PubChem BioAssay
# Active and inactive are the calls of the source.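 How the source made its calls, unless noted: active means fluorescence slope higher than the sample average by over 3 SD (cut at about -0.22 in these data, passing the limit was not always enough); inactive means the rest.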
# Test system: not listed separately
# Test: endothelial E-selectin expression blockers – imaging, HUVEC, immunofluorescence, MLSMR starter and 10KST1 sets, primary screen (AID 487;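 active means visually confirmed hit in the image check and inhibition above 20%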;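 on inhibition: signal is fraction of cell area covered by stained E-selectin grains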;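 on nuclei count: 100% = median nuclei count of all wells on the same plate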)
# Settings: HUVEC TNFalpha-induced E-selectin immunofluorescence imaging, at 2 µM; inhibition: stronger effect = higher value; nuclei count: measured here: cell number, toxicity
Compound,nuclei count [%],inhibition
COc1cccc(Oc2cnc(N)nc2-c2ccc(OC)cc2O)c1,87.8,-111% (inactive)
CCCC1(C(=O)OC)NC(c2cc(OC)c(OC)c(OC)c2)C2C(=O)N(CC)C(=O)C21 (centres undefined),110,-37.6% (inactive)
CCN(Cc1cc2ccccc2[nH]c1=O)S(=O)(=O)c1ccccc1,104,38.9% (inactive)
CCOC(=O)c1sc2nc(SCC(=O)NCc3ccco3)n(Cc3ccccc3)c(=O)c2c1C,99.6,-22% (inactive)
O=C(c1cc2cc(Cl)cc(Cl)c2oc1=O)N1CCOCC1,110,-63.2% (inactive)
Cc1ccc2nc(NCCCN3CCOCC3)c(C=NCCCN3CCOCC3)c(=O)n2c1,141,-49.1% (inactive)
O=C(NCN1CCCCC1)c1cnccn1,115,-101% (inactive)
Cc1ccc(N=Cc2ccc(O)cc2O)cc1F,107,-98.5% (inactive)
Cn1c2ccc(F)cc2c2ncn(CCN3CCOCC3)c(=O)c21,109,-39.1% (inactive)
CCOC(=O)c1ccc(NC(=O)CSC2=NC(=O)C(CC)C(=O)N2)cc1 (centres undefined),102,-104% (inactive)
N#CCCn1ccc(NC(=O)c2ccc(Cl)cc2)n1,131,-23% (inactive)
CCN(CC)Cc1c(C(=O)OC)nnn1-c1nonc1N,107,-18.2% (inactive)
CCN1CCN(Cc2nc3c(c(=O)n(C)c(=O)n3C)n2CC(=O)c2ccccc2)CC1,106,-9.3% (inactive)
CC(=O)N(C)C1(c2nnnn2CCOC(=O)Nc2ccc(Cl)cc2)CCCCC1,105,-33.3% (inactive)
COCCn1nnnc1CN(Cc1cccnc1)Cc1cc2cc(OC)ccc2[nH]c1=O,107,-11.6% (inactive)
CCOc1cccc(-n2nnnc2-c2ccc(OC)cc2)c1,112,-13.7% (inactive)
COc1ccc(N2CCN(C(c3cccs3)c3nnnn3C3CCCC3)CC2)cc1 (centres undefined),88.2,-10.3% (inactive)
CCS(=O)(=O)N1CCCC(C(=O)NCCc2ccc(OC)c(OC)c2)C1 (centres undefined),109,45.8% (inactive)
CC(=O)Nc1ccc(S(=O)(=O)NCC(C)NS(=O)(=O)c2ccc(NC(C)=O)cc2)cc1 (centres undefined),95.1,-204% (inactive)
Cc1nc2ncnn2c(N2CCC(C(=O)NC3CCCC3)CC2)c1Cc1ccccc1,117,-87.8% (inactive)
c1ccc(-n2cnc3cc(NCc4ccccn4)ccc32)cc1,183,-28.1% (inactive)
Cc1nn(-c2ccc(F)cc2)c2sc(C(=O)N3CCCCCC3)cc12,113,-38.9% (inactive)
O=C(Nc1ccccc1-c1ccccc1)NC1CCN(CC(=O)N2CCOCC2)CC1,109,-63.8% (inactive)
Cc1ccccc1-c1nc(CN2CCC(C(=O)NC3CCN(Cc4ccccc4)CC3)CC2)c(C)o1,108,13% (inactive)
Cc1[nH]c(C(=O)N2CCCCC2)c(C)c1C(=O)NC1CCCCC1,123,-49.8% (inactive)

# Target: Voltage-gated potassium channel subunit beta-2 (Rattus norvegicus) (UniProt P62483)
# Sequence (P62483 whole entry, looked up): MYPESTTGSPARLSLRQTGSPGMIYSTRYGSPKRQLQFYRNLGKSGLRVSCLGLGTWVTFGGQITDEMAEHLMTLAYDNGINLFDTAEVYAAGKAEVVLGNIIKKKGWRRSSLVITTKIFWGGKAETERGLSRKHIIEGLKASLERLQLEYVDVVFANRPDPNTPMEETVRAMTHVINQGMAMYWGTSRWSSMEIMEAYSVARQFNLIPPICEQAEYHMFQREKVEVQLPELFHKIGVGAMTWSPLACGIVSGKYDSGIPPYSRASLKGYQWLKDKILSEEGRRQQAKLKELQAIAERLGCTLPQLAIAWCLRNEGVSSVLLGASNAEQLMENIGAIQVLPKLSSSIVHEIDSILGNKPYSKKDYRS
# Test: inhibitors of rat Kvbeta2 reductase activity – biochemical, NADPH fluorescence, primary screen (AID 622);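 further: slope of raw intensity against log time taken from 70 to 1610 s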
# Settings: recombinant KvBeta, 4-cyanobenzaldehyde reduction, at 10 µM, stronger effect = higher value
row,Compound,fluorescence slope
1,O=C(NC1=NCCS1)c1nc(-c2ccccc2)n(-c2ccccc2)n1,-0.405 (inactive)
2,CN(C)/C=N/c1ncnc2c1cnn2-c1ccc(C(F)(F)F)cn1,-0.583 (inactive)
3,Cc1cc(=O)n(CCO)c(O)c1C#N,-0.351 (inactive)
4,CC(=O)c1ccc(OCC(O)CN2CCN(CCO)CC2)cc1 (centres undefined),-0.549 (inactive)
5,C=CCNC(=O)CSc1nc2sc(C)c(C)c2c(=O)[nH]1,-0.556 (inactive)
6,O=S(=O)(NCc1cn2ccsc2n1)c1ccc2c(c1)OCCO2,-0.502 (inactive)
7,CC(=O)C(Sc1ncnc2c1nnn2-c1ccc(F)cc1)C(=O)N(C)C (centres undefined),-0.492 (inactive)
8,CCOCCc1nnc(NC(=O)c2ccc(OC)c(OC)c2)s1,-0.515 (inactive)
9,CCCCNC(=O)CSc1nc2ccc(N3CCOCC3)cc2c(=O)n1CCc1ccccc1,-0.565 (inactive)
10,CC(=O)c1ccc(OC(=O)c2cccs2)cc1,-0.498 (inactive)
11,Cn1nnnc1SCC(=O)N1CCN(c2cccc(Cl)c2)CC1,-0.619 (inactive)
12,COc1cc(C(c2sc3nc(C)nn3c2O)N2CC(C)CC(C)C2)cc(OC)c1OC (centres undefined),-0.505 (inactive)
13,O=C1C2C3C=CC(C3)C2C(=O)N1c1cccc(N2C(=O)C3C4C=CC(C4)C3C2=O)n1 (centres undefined),-0.549 (inactive)
14,O=C(Nc1ccc(Cl)cc1C(=O)O)c1ccc2c(c1)C(=O)N(Cc1ccco1)C2=O,-0.493 (inactive)
15,COc1cccc(Oc2cnc(N)nc2-c2ccc(OC)cc2O)c1,-0.427 (inactive)
16,CCCC1(C(=O)OC)NC(c2cc(OC)c(OC)c(OC)c2)C2C(=O)N(CC)C(=O)C21 (centres undefined),-0.48 (inactive)
17,CCN(Cc1cc2ccccc2[nH]c1=O)S(=O)(=O)c1ccccc1,-0.627 (inactive)
18,CCOC(=O)c1sc2nc(SCC(=O)NCc3ccco3)n(Cc3ccccc3)c(=O)c2c1C,-0.449 (inactive)
19,O=C(c1cc2cc(Cl)cc(Cl)c2oc1=O)N1CCOCC1,-0.48 (inactive)
20,Cc1ccc2nc(NCCCN3CCOCC3)c(C=NCCCN3CCOCC3)c(=O)n2c1,-0.435 (inactive)

row,Compound,fluorescence slope
1,O=C(NCN1CCCCC1)c1cnccn1,-0.425 (inactive)
2,Cc1ccc(N=Cc2ccc(O)cc2O)cc1F,-0.395 (inactive)
3,Cn1c2ccc(F)cc2c2ncn(CCN3CCOCC3)c(=O)c21,-0.424 (inactive)
4,CCOC(=O)c1ccc(NC(=O)CSC2=NC(=O)C(CC)C(=O)N2)cc1 (centres undefined),-0.569 (inactive)
5,N#CCCn1ccc(NC(=O)c2ccc(Cl)cc2)n1,-0.477 (inactive)
6,CCN(CC)Cc1c(C(=O)OC)nnn1-c1nonc1N,-0.504 (inactive)
7,CCN1CCN(Cc2nc3c(c(=O)n(C)c(=O)n3C)n2CC(=O)c2ccccc2)CC1,-0.556 (inactive)
8,CC(=O)N(C)C1(c2nnnn2CCOC(=O)Nc2ccc(Cl)cc2)CCCCC1,-0.398 (inactive)
9,COCCn1nnnc1CN(Cc1cccnc1)Cc1cc2cc(OC)ccc2[nH]c1=O,-0.605 (inactive)
10,CCOc1cccc(-n2nnnc2-c2ccc(OC)cc2)c1,-0.591 (inactive)
11,COc1ccc(N2CCN(C(c3cccs3)c3nnnn3C3CCCC3)CC2)cc1 (centres undefined),-0.614 (inactive)
12,CCS(=O)(=O)N1CCCC(C(=O)NCCc2ccc(OC)c(OC)c2)C1 (centres undefined),-0.43 (inactive)
13,CC(=O)Nc1ccc(S(=O)(=O)NCC(C)NS(=O)(=O)c2ccc(NC(C)=O)cc2)cc1 (centres undefined),-0.442 (inactive)
14,Cc1nc2ncnn2c(N2CCC(C(=O)NC3CCCC3)CC2)c1Cc1ccccc1,-0.463 (inactive)
15,c1ccc(-n2cnc3cc(NCc4ccccn4)ccc32)cc1,-0.596 (inactive)
16,Cc1nn(-c2ccc(F)cc2)c2sc(C(=O)N3CCCCCC3)cc12,-0.199 (inactive)
17,O=C(Nc1ccccc1-c1ccccc1)NC1CCN(CC(=O)N2CCOCC2)CC1,-0.433 (inactive)
18,Cc1ccccc1-c1nc(CN2CCC(C(=O)NC3CCN(Cc4ccccc4)CC3)CC2)c(C)o1,-0.561 (inactive)
19,Cc1[nH]c(C(=O)N2CCCCC2)c(C)c1C(=O)NC1CCCCC1,-0.528 (inactive)
